Shiga toxin inh = blocks Shiga toxin action in Vero cells | Vero cells, Shiga toxin protein synthesis inhibition reporter | inhibition, % at 38.7 µM | actives 9.2% (n = 290,000); in the data active = inhibition mostly above about 28%, no sharp cut-off; inactive = mostly below about 43%; also: 0% is about no effect
Cycloheximide cs = counter-screen for Shiga toxin inhibitors: cycloheximide protein synthesis inhibition; cell reporter, cycloheximide protein synthesis inhibition counterscreen; max response, %; actives 12% (n = 300,000); AID 2314; in the data active = max response mostly above about 13%, no sharp cut-off; inactive = mostly below about 14%; also: read at 38.3 µM for the half of the compounds with a filed dose; 0% is about no effect
Giardia FBPA inh = inhibitors of Giardia lamblia fructose-1,6-bisphosphate aldolase; A8B2U2; actives 0.71% (n = 290,000); Potency, µM (titrated, usually from 59.6 µM), for the others: at the top dose activity, negative = inhibition, usual class: inhibitors; purified Giardia FBPA; also: potency is read from the fitted curve at half-maximal effect; % is scaled to controls: 0 for no effect and ±100 for the full control effect; nearly all actives have a fitted effect of over 55% in size
Target sequence (A8B2U2 whole entry, looked up): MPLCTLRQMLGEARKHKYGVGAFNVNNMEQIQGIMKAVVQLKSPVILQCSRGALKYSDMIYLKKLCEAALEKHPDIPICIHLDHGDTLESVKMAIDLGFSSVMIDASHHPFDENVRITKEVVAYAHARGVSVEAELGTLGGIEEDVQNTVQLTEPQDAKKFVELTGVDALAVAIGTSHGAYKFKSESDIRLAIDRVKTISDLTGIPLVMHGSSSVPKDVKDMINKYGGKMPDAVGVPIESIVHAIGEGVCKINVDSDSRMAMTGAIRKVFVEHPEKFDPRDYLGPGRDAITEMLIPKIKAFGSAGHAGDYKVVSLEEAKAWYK
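Giardia FBPA (40 nM reagent) was preincubated 10 min at RT with compound (up to 57.5 uM final), then substrate plus GAPDH/TPI/NAD/arsenate coupling system with diaphorase/resazurin was added; resorufin fluorescence (525/598 nm) was read after 20 min.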
TbPYK inhibitor = inhibitors of Trypanosoma brucei pyruvate kinase; Q57TT1; TbPYK enzyme, Kinase-Glo Plus ATP luminescence, 45 min; Potency, µM (series often up to 76.8 µM), for inactives: top-dose activity, negative = inhibition, usual class: inhibitors; actives 0.12% (n = 410,000); also: potency is read from the fitted curve at half-maximal effect; % is scaled to controls: 0 for no effect and ±100 for the full control effect; nearly all actives have a fitted effect of over 50% in size
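In this concentration-response screen, enzyme-free wells defined baseline while DMSO plates tracked drift. Each reaction combined TbPYK, substrate, compound and 130 uM ADP for 45 min at room temperature. Kinase-Glo Plus luminescence gave the signal.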
LmPK inhibitor = inhibitors of Leishmania mexicana pyruvate kinase | Q27686 | purified LmPK, Kinase-Glo ATP luminescence, 1 h | Potency, µM (titrated, usually from 57.5 µM), inactives show top-dose activity change, negative = inhibition, usual class: inhibitors | actives 0.37% (n = 290,000) | AID 1721; also: potency is read from the fitted curve at half-maximal effect; % is scaled to controls: 0 for no effect and ±100 for the full control effect
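qHTS format; LmPK 0.1 nM; substrates PEP 0.5 mM and ADP 0.1 mM. One-hour room-temperature incubation, then coupled luciferase luminescence; 0.5 nM enzyme wells mark activation.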
RE007 growth inh = less growth of the S. pombe RE007 Vpr strain | S. pombe RE007 Vpr strain, BacTiter-Glo ATP luminescence, 24 h | Potency, µM (top dose mostly 92.2 µM), inactives show at the highest dose activity change, negative = less growth, actives largely listed as inhibitors | actives 0.21% (n = 360,000) | AID 651644; active = well fitted falling curve with a large enough effect; inconclusive = small, poorly fitted or top-dose-only effect; inactive = no such curve, though single readings can be large or run the other way; also: potency is read from the fitted curve at half-maximal effect; % is scaled to controls: 0 for no effect and ±100 for the full control effect; nearly all actives have a fitted effect of over 50% in size
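Fission yeast strain RE007, carrying one chromosomally integrated HIV-1 vpr copy, was seeded at OD 0.01 in PMG+AL medium with 23 nL pinned compound. After 24 h at 30 °C and 99% humidity, viability was read by BacTiter-Glo luminescence.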
An asterisk follows results filed as active; ? = inconclusive; · = no result shown. This excerpt belongs to a sample that is enriched for hits. Unless noted, calls follow the shape of the dose curve; as a rule, active = well fitted curve in the direction sought with a large enough effect; inconclusive = small, poorly fitted or top-dose-only effect, or another doubt; inactive = no such curve, though single readings can be large; an effect the other way counts as inactive or inconclusive.

SMILES	Shiga toxin inh	Cycloheximide cs	Giardia FBPA inh	TbPYK inhibitor	LmPK inhibitor	RE007 growth inh
COc1cc2ccc(C(=O)O)cc2cc1OC	·	·	·	-4%	·	-19%
CN1C2CCC1CC(NC(=O)n1c(=O)[nH]c3ccccc31)C2 (configuration not stated)	·	·	·	-6%	·	·
CCN(CC)S(=O)(=O)c1cc(NC(=O)Cc2ccsc2)ccc1C	24	-4	0%	-2%	-2%	18%
CC(C)(C)c1cc[n+](/C(C(=S)Nc2ccccc2F)=C(/[O-])c2ccc3c(c2)OCCO3)cc1	50	23*	?	-21%	-5%	-23%
COC(=O)c1sc(-c2ccc(Cl)cc2)cc1NC(=O)c1ccccc1C(=O)O	72*	31*	20%	-2%	-2%	14%
COc1ccc(N(CC(=O)Nc2cccc(SC)c2)S(C)(=O)=O)cc1	49*	23*	3%	0%	1%	-14%
O=c1c2ccccc2sc2ccccc12	·	·	·	-3%	·	-6%
C=CCn1ccc(O)c(Cc2ccc(Cl)cc2)c1=O	-10	-3	-12%	3%	-2%	8%
COc1ccc(-n2c(Cc3ccccc3)nnc2SCc2nc(-c3cccs3)no2)cc1	·	·	·	-3%	·	·
O=C(CN(Cc1ccc(F)cc1)C(=O)CNS(=O)(=O)c1ccccc1)NCC1CCCO1 (configuration not stated)	9	-4	4%	0%	3%	-10%
CCCCc1ccc(Nc2ncnc3c2cnn3-c2ccc(C)cc2)cc1	·	·	·	3%	·	·
COC1CCN(C(=O)c2ccc3oc(Cc4ccc(Cl)cc4)nc3c2)CC1	-4	10	7%	2%	-3%	6%
CCn1c(C)cs/c1=N\C(=S)Nc1ccccc1C	-14	14	1%	-12%	-2%	-11%
Clc1ccc(-c2cc(-c3ccccc3)on2)cc1	·	·	·	2%	·	-15%
O=C(N/N=C/c1ccc(OC(F)F)cc1OC(F)F)NC1CCCCC1	29	3	-8%	-2%	-1%	14%
O=C(Nc1ccc(F)cc1F)c1cc(Cl)sc1Cl	86	30*	1%	5%	-3%	-16%
COc1ccc(N2CC(O)=C(c3nc4ccccc4s3)C2=N)cc1	68	20*	20%	-2%	3%	3%
O=C(Nc1ccc(Cl)cn1)c1cccc2ccccc12	·	18*	-2%	5%	9%	-23%
CCOC(=O)Nc1ccc2c(c1)ncn2C1CCCCC1	82*	27*	2%	-1%	-3%	7%
CN(C)c1ccc(C=NN2CCCCCC2)cc1	·	·	·	-10%	·	4%
S=C(NCCc1ccccc1)N/N=C/C1CCCCC1	19	15*	-2%	·	-4%	·
Cc1ccc(CC(=O)NC2CCSC2=O)cc1 (configuration not stated)	6	3	0%	-1%	11%	-1%
O=[N+]([O-])c1ccc(C2=NN(c3ccccc3)C(c3ccco3)C2)cc1 (configuration not stated)	60*	34*	-17%	-24%	-4%	6%
CCOc1ccc(C(=O)NCc2ccco2)cc1	63*	41*	?	-4%	0%	2%
Cc1noc(C)c1NC(=O)Nc1ccc2c(c1)C(=O)N([C@H](C)CO)C[C@H](C)[C@@H](CN(C)S(=O)(=O)c1ccc(Cl)cc1)OCCCC[C@@H](C)O2	·	·	·	-5%	·	0%
SMILES	Shiga toxin inh	Cycloheximide cs	Giardia FBPA inh	TbPYK inhibitor	LmPK inhibitor	RE007 growth inh
CC1(C)Cc2nc3sc4c(=O)n(Cc5ccccc5)cnc4c3cc2CS1	8	-2	5%	2%	2%	0%
CCOc1ccc(N2C(=O)c3cccnc3C2Nc2ccc(Cl)cc2)cc1 (configuration not stated)	-1	2	-1%	3%	2%	2%
CCCCCCCCN1C(=O)[C@H](CC(=O)NCCCOCCCC)C[C@@]2(C(=O)OC)CC(C)(C)CC=C12	·	·	·	·	·	-1%
NC(=O)c1ccc(N=Nc2c(O)[nH]c(=O)[nH]c2=O)cc1	2	-1	-9%	·	0%	·
CCc1ccc(NC(=O)C2C3C=CC(C4CC34)C2C(=O)O)cc1 (configuration not stated)	19	14*	0%	-4%	-5%	0%
Cc1cccc(NC(=O)CSc2nccn2Cc2ccco2)c1C	53	18*	-7%	5%	-5%	9%
CCCCNC(=O)c1nnn(-c2ccccc2)c1N	49*	27*	-3%	-9%	-2%	-5%
CN(Cc1ccc(Cl)s1)C(=O)CCl	21	8	-1%	1%	-3%	2%
COc1ccc(/C=C/C(=O)O/N=C(\N)c2ccccc2)cc1OC	28*	36*	2%	5%	-3%	-23%
Cc1cccc(-c2nc(SCC(=O)NCc3ccco3)c3c(=O)n(C)c(=O)n(C)c3n2)c1	·	·	·	4%	·	·
Cc1cc(/C=N/NC(=O)c2cccs2)c(C)n1-c1ccccc1	11*	26*	-13%	0%	0%	-9%
NS(=O)(=O)c1ccc(NC(=S)NC2CC2)cc1	-7	-2	?	2%	2%	6%
COc1ccc(OCCSc2ncnc3nc[nH]c23)cc1	36	37*	-22%	1%	1%	-2%
COc1ccc(-c2c(=O)n(OCc3nc4ccccc4[nH]3)c3ccccc3[n+]2[O-])cc1	33	29*	-2%	-1%	-1%	-19%
O=C(NNC(=O)c1ccc[nH]1)Nc1cccc(C(F)(F)F)c1	72*	43*	4%	3%	0%	-3%
CCCn1c(=O)c(C(=O)Nc2ccccc2C)c(O)c2ccccc21	·	14*	?	-6%	46%	3%
CCOC(=O)CN1C(=O)CN(c2ccc(C)cc2)C1=O	50*	29*	4%	2%	-2%	-18%
CCN(CC)CCNc1ncnc2c1[nH]c1ccc(OC)cc12	-8	-2	6%	·	2%	·
CCC(=O)NC(=S)Nc1cc(C(=O)O)ccc1OC	9	-1	5%	-7%	1%	-8%
O=C(NC1CCCC1)C1CCCN1C(=O)Nc1ccccc1 (configuration not stated)	-13	-4	1%	-4%	-4%	22%
CC(C)C(=O)Nc1ccc(NC(=S)NC(=O)c2cc3ccccc3o2)cc1	-8	7	-4%	-2%	-1%	6%
COc1ccc(CNC(=O)c2ccc3c(c2)NC(=O)C(C)S3)cc1 (configuration not stated)	37*	21*	-17%	-8%	1%	-2%

Source: PubChem (National Center for Advancing Translational Sciences (NCATS))
